Compound activity: PubChem, The Scripps Research Institute Molecular Screening Center
M1 PAM = human M1 muscarinic receptor positive allosteric modulators, primary screen, CHO-K1 cells, Fluo-8 calcium fluorescence, 1536-well | Muscarinic acetylcholine receptor M1 (Homo sapiens), P11229 | CHO-K1 hM1, ACh EC20; 0% = ACh EC20, 100% = maximal ACh | activation, % at 3 µM | hit rate 0.088% among 360,000 | AID 588819, 2011; in the data active = activation above about 19%, passing the limit was not always enough
Target sequence (P11229 whole entry, looked up): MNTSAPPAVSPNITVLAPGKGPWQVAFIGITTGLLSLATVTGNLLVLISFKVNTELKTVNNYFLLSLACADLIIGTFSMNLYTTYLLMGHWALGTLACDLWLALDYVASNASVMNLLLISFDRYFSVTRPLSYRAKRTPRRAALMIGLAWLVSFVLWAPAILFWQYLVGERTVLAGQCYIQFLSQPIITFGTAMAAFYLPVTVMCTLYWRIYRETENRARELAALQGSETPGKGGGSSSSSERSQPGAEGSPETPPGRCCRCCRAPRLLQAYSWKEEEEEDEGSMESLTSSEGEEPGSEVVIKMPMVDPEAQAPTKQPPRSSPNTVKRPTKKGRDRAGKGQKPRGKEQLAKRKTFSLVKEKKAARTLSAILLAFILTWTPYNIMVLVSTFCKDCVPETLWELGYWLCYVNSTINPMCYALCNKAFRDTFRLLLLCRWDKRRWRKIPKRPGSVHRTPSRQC
CHO-K1 Ca antag = counter-screen for M1 antagonists: effect in parental CHO-K1 cells | ATP-induced calcium, Fluo-8 fluorescence | inhibition, % at 3 µM | hit rate 0.6% among 360,000 | AID 602250;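 active = inhibition above a per-plate cutoff, the plate's mean sample inhibition plus 3 SD, cut at about 24% in these data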
M1 ag parental = counter-screen for M1 agonists: effect in parental CHO-K1 cells. activation, % at 3 µM. Fluo-8 calcium fluorescence; scaled to maximal ATP response, vehicle zero. hit rate 0.48% among 360,000; in the data active = activation above about 15%;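 note: untransfected CHO-K1 host cells lacking M1 receptor as counterscreen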
CHRM1 agonist = human M1 muscarinic receptor agonists, primary screen, Fluo-8 calcium fluorescence, CHO-K1 cells, HTS; Muscarinic acetylcholine receptor M1 (Homo sapiens), P11229; CHO-K1 hM1, agonist mode; 0% DMSO, 100% acetylcholine EC100; activation, % at 3 µM; hit rate 0.33% among 360,000;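 active = activation above the run's mean compound activation plus 3 SD, cut at about 16% in these data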;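 note: peak over basal fluorescence ratio within a 140 s kinetic read after compound addition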
M1 antag = human M1 muscarinic receptor antagonists, primary screen, CHO-K1 cells, Fluo-8 calcium fluorescence, 1536-well; AID 588852, 2011; CHO-K1 hM1, ACh EC80 antagonist; Muscarinic acetylcholine receptor M1 (Homo sapiens), P11229; hit rate 1.3% among 360,000; inhibition, % at 3 µM;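 active = percent inhibition above its own plate's cutoff, namely the mean of that plate's compound wells plus 3 SD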;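 note: peak over basal fluorescence ratio during 140 s after agonist addition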
M1 PAM parental = nonselective calcium activators in parental CHO-K1 cells, primary screen, counter-screen for M1 PAM project, cell-based, Fluo-8 calcium fluorescence, full deck, 1536-well. hit rate 0.02% among 360,000. activation, % at 3 µM. ATP EC20; 0% at ATP EC20, 100% at ATP max;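 active = activation above the run cutoff, the mean activation of all test compounds plus 3 SD, cut at about 40% in these data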;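 note: peak over basal fluorescence ratio in a 140 s read after ATP addition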
Each line names hits and unclear results; the compound was inactive in the other large screens. This is a sample that favours compounds with a hit; in the whole collection about 2.4% have one here.

CCCCn1c(N)c(N(CCOC)C(=O)c2cc(=O)[nH]c3ccccc23)c(=O)[nH]c1=O	none
Nn1c(SCC(=O)Nc2ccccc2Br)nnc1-c1ccco1	none
CSc1nsc(NN)n1	none
COc1cccc(C2SCC(=O)N2c2ccc(Br)cc2)c1OC (stereo not drawn)	M1 antag 74
COCCNC(=S)N(CCO)Cc1cc2cc3c(cc2[nH]c1=O)OCO3	none
CN1CCC(OC(=O)c2ccccc2Cl)CC1	M1 antag 48
CCOCCc1nnc(NC(=O)CS(=O)(=O)c2ccc(C)cc2)s1	none
Cc1cc(C)c(NC(=O)C2CCCN2CCO)c(C)c1 (stereo not drawn)	none
N#CCC(=O)Nc1ccc(C(=O)OCC(=O)NC2CCCc3ccccc32)cc1 (stereo not drawn)	none
CCCCCCCN1C(N(C)C)=NC[C@@H]1Cc1ccccc1	none
O=C(c1cc2ccccc2cc1OCC(O)CN1CCCCC1)N1CCCCC1 (stereo not drawn)	M1 antag 32.8
CCC(C)(C)NC(=O)C1CCN(c2nc(OC)nc(OC)n2)CC1	none
COCCNC(=O)C(c1ccc(C)o1)N(Cc1ccc(OC)cc1)C(=O)Cn1nnc2ccccc21 (stereo not drawn)	CHRM1 agonist 23
CCOC(=O)c1ccc(N2CC(O)=C(c3nc4ccccc4c(=O)[nH]3)C2=N)cc1	CHO-K1 Ca antag 24
OC1(C#CCN2CCCC2)c2ccccc2-c2ccccc21	M1 antag 85
O=C(Nc1ccc(Br)cc1)c1ccc(F)c(S(=O)(=O)NCc2cccs2)c1	CHO-K1 Ca antag 28, M1 antag 34
Cc1ccc(NC(=O)c2nc(S(=O)(=O)Cc3ccccc3C)ncc2Cl)cc1C	CHO-K1 Ca antag 26
COc1ccc(CCNC(=O)c2nn(C)c3c2CS(=O)(=O)c2ccccc2-3)c(OC)c1	none
CSc1nc(SCCN(C)C)c2c3c(sc2n1)COC(C)(C)C3	CHRM1 agonist 51
Cc1ccc(C)c(S(=O)(=O)N2CCN(C(=O)C3CCN(c4ncnc5sc(C)c(C)c45)CC3)CC2)c1	none
Cc1ccc(S(=O)(=O)NC(=O)C2(C)CCN2C(=O)CC2CCCC2)nc1 (stereo not drawn)	none
O=C(NNc1ccccc1Br)C(O)(c1cccc(C(F)(F)F)c1)c1cccc(C(F)(F)F)c1	M1 antag 36
COc1cccc(NC(=O)C2CCN(S(=O)(=O)c3ccc4c(c3)CC(C)N4C(C)=O)CC2)c1 (stereo not drawn)	none
Cc1ccc(SCCC(=O)Nc2cccc(N(C)S(C)(=O)=O)c2)cc1	CHO-K1 Ca antag 42, M1 ag parental 25
CCN(c1ccccc1)S(=O)(=O)c1ccc(NC(=O)c2nc(S(C)(=O)=O)ncc2Cl)cc1	none
O=C(CCN1C(=O)/C(=C/C=C/c2ccccc2)SC1=S)Nc1nccs1	CHO-K1 Ca antag 26
C(=C\c1ccco1)/C=N/n1cnnc1	CHO-K1 Ca antag 26.2
C[C@@H]1CN([C@H](C)CO)C(=O)c2cc(C#CC3CCCCC3)cnc2O[C@H]1CN(C)Cc1cccnc1	M1 antag 34
CCC(CO)Nc1nc2ccc(Cl)cc2c2ccccc12 (stereo not drawn)	none
CC1CCC(NS(=O)(=O)c2ccc(N3CCCC3=O)cc2)CC1 (stereo not drawn)	M1 ag parental 19.5, M1 antag 45.8
O=C(CCc1nc2ccccc2c(=O)[nH]1)Nc1nc(-c2cccs2)cs1	M1 ag parental 18
Cc1cccc(C(=O)NCCC(=O)NCc2ccccc2Cl)c1	none
CC(C(=O)NC(C)(C)C)N(Cc1cccs1)C(=O)CCN1CCc2ccccc21 (stereo not drawn)	M1 ag parental 22
O=C1C(=O)N(C/C=C/c2ccccc2)c2ccccc21	CHRM1 agonist 24.1
CC(C)(C)c1ccc(S(=O)(=O)N2CCSC2)cc1	M1 antag 39
Cc1nn(-c2ccccc2)c(C)c1NC(=O)COc1cc(F)ccc1[N+](=O)[O-]	M1 ag parental 18
O=c1c(O)c(-c2cccs2)oc2ccccc12	CHRM1 agonist 16
O=C(NC(Cc1ccccc1)C(=O)O)NC12CC3CC(CC(C3)C1)C2 (stereo not drawn)	none
CCCCn1c(-c2ccc(Cl)cc2)nc2c(=O)n(C)c(=O)[nH]c21	none
Cc1ccc2oc(NC(=O)N3CCOCC3)cc(=O)c2c1	CHO-K1 Ca antag 31.2
CCOCC(=O)N1CCCC(C(=O)OCC)C1 (stereo not drawn)	M1 antag 101
O=C(CS(=O)(=O)c1ccccc1Cl)N1CCOCC1	none
CC1CCC2C(=O)N(c3ccc(NC4CCN(Cc5ccccc5)CC4)c([N+](=O)[O-])c3)C(=O)C2C1 (stereo not drawn)	M1 antag 80
COCC(=O)N1CCC(Oc2ccc(C(=O)NCCCC3CCCC3)cc2)CC1	none
Cc1ccc(-c2nc3ncccc3o2)cc1NC(=O)c1cccs1	CHO-K1 Ca antag 26
O=C(NCc1cccnc1)c1cc([N+](=O)[O-])ccc1N1CCOCC1	CHRM1 agonist 20
CC(C)C[C@H](NC(=O)c1[nH]cnc1C(=O)Nc1ccc(CNC(=O)OC(C)(C)C)cc1)C(=O)OC(C)(C)C	M1 PAM parental 47.7
C[C@@H]1CN([C@@H](C)CO)C(=O)CCCn2nncc2CO[C@H]1CN(C)S(=O)(=O)c1ccc(Oc2ccccc2)nc1	none
CC(C)C(NC(=O)CCNC(=O)c1ccccc1Cl)c1nc2ccccc2[nH]1 (stereo not drawn)	none
CCc1ccc(NC(=S)NC2CC3CCCC(C2)N3Cc2cccs2)cc1 (stereo not drawn)	M1 antag 26.8
O=C(CC(=O)c1ccccc1)c1ccccc1	none
O=C(NCC1CCCO1)Nc1ccc(Cl)cc1 (stereo not drawn)	none
CC/C(=N\NC(=O)CSc1ncccn1)c1ccc2c(c1)OCCO2	CHO-K1 Ca antag 25.6
CCOC(=O)C1CCN(c2ncnc3c2oc2ccc(Cl)cc23)CC1	CHO-K1 Ca antag 27
Cc1ccc(S(=O)(=O)N2CCOCC2)cc1NC(=O)COc1ccc(C(=O)c2ccccc2)cc1	M1 ag parental 16.3, M1 antag 36.7
CCOC(=O)c1cccc(NC(=O)C2CCN(S(=O)(=O)c3cccs3)CC2)c1	none
COc1ccc(C(C)(C)C)cc1NS(=O)(=O)c1cccc2cccnc12	M1 PAM 32
